The text below walks through data of PubChem BioAssay (EPA / NIEHS).

The target of experiment [1] is Glucocorticoid receptor (Homo sapiens) (UniProt P04150). Briefly: ATG_GR_TRANS: Attagene TRANS-FACTORIAL HepG2 Assay for human Glucocorticoid Receptor (GR) (AID 2282978; active means hit-call score of the fitted dose curve at least 0.9, where 1 is the maximum;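 further: activators score as hits since higher reporter transcript over DMSO is fitted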). The note with it: HepG2 Attagene TRANS GR reporter, mRNA transcription. The gist of the method:
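HepG2 transient transfection, multiple reporter units, GAL4-UAS under NR-GAL4 chimera control. 24 h treatment. Reporter mRNA by RT-PCR/CE fluorescence, DMSO as negative control.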

Experiment [2] addresses Bile acid receptor (Homo sapiens) (UniProt Q96RI1). Briefly: ATG_FXR_TRANS: Attagene TRANS-FACTORIAL HepG2 Assay for Farnesoid X Receptor (FXR) (AID 2282979; active means hit-call score of the fitted dose curve at least 0.9, where 1 is the maximum;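 further: hits raise reporter mRNA above DMSO so AC50 marks FXR activation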). The following applies: HepG2 Attagene TRANS FXR-GAL4 reporter transcription. The gist of the method: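 HepG2 cells were transiently transfected with GAL4-UAS reporters driven by chimeric NR-Gal4 proteins and dosed for 24 h. Reporter mRNA was quantified by RT-PCR, fluorescent labelling, HpaI digestion and capillary electrophoresis, with gain of signal scored versus DMSO.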

Experiment [3] in a line: ATG_M_06_TRANS: Attagene TRANS-FACTORIAL HepG2 Assay for M06 Transcription Factor (Internal Marker) (AID 2282983; active means hit-call score of the fitted dose curve at least 0.9, where 1 is the maximum;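 further: reporter transcript level by RT-PCR then capillary electrophoresis fluorescence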). The following applies: HepG2 Attagene TRANS M06 internal marker reporter. The gist of the method:
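HepG2 cells transiently transfected with GAL4-UAS multiple reporter units, dosed 24 h. Reporter RNA reverse-transcribed, PCR-amplified, 6-FAM-labeled, HpaI-digested and quantified by capillary electrophoresis; this internal-marker signal fitted upward relative to DMSO.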

Experiment [4] deals with Nuclear receptor subfamily 4 group A member 2 (Homo sapiens) (UniProt P43354). Briefly: ATG_NURR1_TRANS: Attagene TRANS-FACTORIAL HepG2 Assay for human Nuclear Receptor Related Protein 1 (NURR1) (AID 2282985; active means hit-call score of the fitted dose curve at least 0.9, where 1 is the maximum). The note with it: HepG2 Attagene TRANS reporter, mRNA readout. The gist of the method: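 HepG2 cells transiently transfected with GAL4-UAS reporter units and chimeric NR-Gal4 constructs; chemical exposure 24 h. Reporter mRNA quantified by RT-PCR, fluorescent labelling and capillary electrophoresis; gain of signal fitted relative to DMSO baseline.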
Nuclear receptor subfamily 4 group A member 2 (Homo sapiens), sequence (P43354 whole entry, looked up, the tested form may be a part): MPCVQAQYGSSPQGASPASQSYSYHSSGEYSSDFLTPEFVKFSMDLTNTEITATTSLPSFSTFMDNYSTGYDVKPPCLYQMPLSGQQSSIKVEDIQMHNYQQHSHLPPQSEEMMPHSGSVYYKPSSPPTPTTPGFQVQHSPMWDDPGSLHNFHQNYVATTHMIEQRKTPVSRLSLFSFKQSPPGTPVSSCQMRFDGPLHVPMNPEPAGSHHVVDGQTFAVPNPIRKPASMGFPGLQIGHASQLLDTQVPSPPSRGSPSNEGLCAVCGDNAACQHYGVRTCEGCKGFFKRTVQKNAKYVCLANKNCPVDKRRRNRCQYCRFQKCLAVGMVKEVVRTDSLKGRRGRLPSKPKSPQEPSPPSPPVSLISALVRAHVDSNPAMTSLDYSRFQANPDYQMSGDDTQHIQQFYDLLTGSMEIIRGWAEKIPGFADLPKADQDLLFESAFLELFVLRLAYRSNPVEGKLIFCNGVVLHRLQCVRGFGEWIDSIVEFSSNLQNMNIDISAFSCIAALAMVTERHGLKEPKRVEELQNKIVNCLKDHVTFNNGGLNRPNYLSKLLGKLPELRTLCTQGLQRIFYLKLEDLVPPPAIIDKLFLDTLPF

Experiment [5] has as its target Transcriptional activator Myb (Homo sapiens) (UniProt P10242). Put plainly: ATG_Myb_CIS: Attagene CIS-FACTORIAL HepG2 Assay for human Myeloblastosis (Myb) Proto-Oncogene Transcription Factor (AID 2282986). The note with it: HepG2 Attagene CIS-FACTORIAL Myb reporter transcription; actives raise or lower the signal. The gist of the method: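 Multiplexed cis-reporter system in HepG2: transient transfection, 24 h treatment, mRNA readout by RT-PCR and capillary electrophoresis. Both increases and decreases are scored versus DMSO negative control.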

Experiment [6] addresses Nuclear respiratory factor 1 (Homo sapiens) (UniProt Q16656). Briefly: ATG_NRF1_CIS: Attagene CIS-FACTORIAL HepG2 Assay for human Nuclear Respiratory Factor 1 (NRF1) Orphan Gene (AID 2282987). The following applies: HepG2 NRF1 cis-element reporter, Attagene multiplex; actives raise or lower the signal. The gist of the method:
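Endogenous factor activity was captured via cis-element-driven reporter transcripts in HepG2 cells. Following 24 h chemical treatment, transcripts were quantified by RT-PCR and capillary electrophoresis.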

A short description of experiment [7]: ATG_NFI_CIS: Attagene CIS-FACTORIAL HepG2 Assay for human Nuclear Factor I (NFI) (AID 2282989). The following applies: HepG2 cis-regulatory reporter, NFI response element transcription; actives raise or lower the signal. The gist of the method: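 After transient transfection of HepG2 with cis-promoter reporter constructs and 24 h dosing, RNA is reverse-transcribed, amplified, 6-FAM end-labelled and HpaI-digested before capillary analysis. Bidirectional curve fitting against DMSO.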

Experiment [8] deals with Myc proto-oncogene protein (Homo sapiens) (UniProt P01106). Briefly: ATG_Myc_CIS: Attagene CIS-FACTORIAL HepG2 Assay for human Myelocytomatosis (Myc) Proto-Oncogene Transcription Factor (AID 2282990). The following applies: HepG2, Attagene cis-reporter transcription factor activity; actives raise or lower the signal. In outline: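 HepG2 cells transiently transfected with multiple cis-promoter-driven reporter transcription units, so endogenous TF activity is read. After 24 h compound exposure, reporter mRNA was quantified by RT-PCR, 6-FAM labelling, HpaI digestion and capillary electrophoresis; bidirectional fit versus DMSO.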
Myc proto-oncogene protein (Homo sapiens), sequence (P01106 whole entry, looked up): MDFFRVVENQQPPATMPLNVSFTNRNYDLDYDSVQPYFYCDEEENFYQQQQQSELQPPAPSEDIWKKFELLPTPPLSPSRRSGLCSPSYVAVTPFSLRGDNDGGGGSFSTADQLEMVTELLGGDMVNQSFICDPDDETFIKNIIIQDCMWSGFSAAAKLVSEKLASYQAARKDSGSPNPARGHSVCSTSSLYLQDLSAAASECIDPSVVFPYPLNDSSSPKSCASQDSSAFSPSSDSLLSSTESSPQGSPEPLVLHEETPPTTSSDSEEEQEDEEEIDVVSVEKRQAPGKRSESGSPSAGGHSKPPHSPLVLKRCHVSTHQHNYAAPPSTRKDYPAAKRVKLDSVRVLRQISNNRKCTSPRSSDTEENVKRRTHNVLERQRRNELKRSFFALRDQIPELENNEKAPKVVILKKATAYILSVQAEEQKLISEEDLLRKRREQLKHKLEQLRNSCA

Experiment [9] is described as follows: ATG_NF_kB_CIS: Attagene CIS-FACTORIAL HepG2 Assay for human Nuclear Factor Kappa B (NF-kB) (AID 2282991). The note with it: HepG2 Attagene cis-factorial NF-kB reporter mRNA; actives raise or lower the signal. In outline: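 After 24 h compound incubation, transfected HepG2 cells yield total RNA; reporter cDNA is PCR-amplified, end-labelled with 6-FAM, HpaI-digested and analysed on a genetic analyser. Endogenous factor activity, DMSO-referenced bidirectional fit.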

A short description of experiment [10]: ATG_NRF2_ARE_CIS: Attagene CIS-FACTORIAL HepG2 Assay for human Nuclear Factor Erythroid 2 Related Factor 2 (NFR2) response to Antioxidant Response Elements (ARE) (AID 2282992). The following applies: HepG2 Attagene ARE/NRF2 reporter, transcription factor activity; actives raise or lower the signal. The gist of the method:
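Cis-factorial assay: transfected HepG2 reporter library, 24 h dosing, mRNA readout via RT-PCR/CE; DMSO-referenced bidirectional analysis.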

Experiment [11] is described as follows: ATG_Oct_MLP_CIS: Attagene CIS-FACTORIAL HepG2 Assay for human Octamer-Binding Transcription Factor (Oct) (AID 2282993). The following applies: HepG2 Attagene cis-factorial Oct reporter, mRNA; actives raise or lower the signal. The gist of the method:
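Cells of the HepG2 line express promoter-controlled reporter sequences whose mRNA levels, after 24 h treatment, are measured by RT-PCR and capillary electrophoresis. Increases and decreases are scored relative to DMSO.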

Experiment [12] deals with Cellular tumor antigen p53 (Homo sapiens) (UniProt P04637). Put plainly: ATG_p53_CIS: Attagene CIS-FACTORIAL HepG2 Assay for human p53 Transcription Factor (AID 2282994). The following applies: HepG2 p53 cis-element reporter, Attagene mRNA; actives raise or lower the signal. In outline: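 Using HepG2 hepatoma cells carrying cis-acting multiplexed reporters, mRNA induction is detected after a 24 h exposure. Gain- and loss-of-signal responses are fitted relative to DMSO-treated cells.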
Cellular tumor antigen p53 (Homo sapiens), sequence (P04637 whole entry, looked up): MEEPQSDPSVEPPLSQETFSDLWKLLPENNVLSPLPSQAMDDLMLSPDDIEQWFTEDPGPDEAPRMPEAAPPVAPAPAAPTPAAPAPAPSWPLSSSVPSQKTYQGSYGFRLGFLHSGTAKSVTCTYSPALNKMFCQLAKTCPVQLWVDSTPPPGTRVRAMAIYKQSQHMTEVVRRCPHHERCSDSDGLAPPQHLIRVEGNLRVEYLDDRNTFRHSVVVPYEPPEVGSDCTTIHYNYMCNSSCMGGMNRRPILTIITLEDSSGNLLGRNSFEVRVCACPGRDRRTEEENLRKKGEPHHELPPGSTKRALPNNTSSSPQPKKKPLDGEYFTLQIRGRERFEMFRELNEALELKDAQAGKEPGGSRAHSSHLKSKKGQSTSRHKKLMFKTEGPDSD

A short description of experiment [13]: BSK_3C_TissueFactor: BioMAP Diversity Plus: 3C Assay for Tissue Factor Biomarker Activity (AID 2282997). The following applies: BioMAP 3C HUVEC, tissue factor biomarker readout; actives raise or lower the signal. The gist of the method: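 HUVEC were treated 24 h, then surface tissue factor measured by ELISA and fitted bidirectionally against DMSO. Parallel SRB total-protein staining assessed overt cytotoxicity at the same time point.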

A short description of experiment [14]: BSK_3C_uPAR: BioMAP Diversity Plus: 3C Assay for Urokinase-type plasminogen activator receptor (uPAR) Biomarker Activity (AID 2282998). The following applies: BioMAP 3C HUVEC, uPAR biomarker ELISA; actives raise or lower the signal. In outline:
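Endothelial primary cells of human umbilical vein origin received test chemical; 24 h later uPAR was assayed by ELISA. Fitting was bidirectional, DMSO as negative control.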
(An ELISA detects its analyte on a solid surface through an enzyme-linked reagent.)

The target of experiment [15] is Oxysterols receptor LXR-alpha (Homo sapiens) (UniProt Q13133). Put plainly: ATG_LXRa_TRANS: Attagene TRANS-FACTORIAL HepG2 Assay for human Liver X Receptor alpha (LXRa) (AID 2282980; active means hit-call score of the fitted dose curve at least 0.9, where 1 is the maximum). The following applies: HepG2 Attagene TRANS reporter, LXRa transactivation. In outline: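 HepG2 cells transiently transfected with GAL4-UAS reporter units for chimeric NR-Gal4 proteins, exposed to chemicals for 24 h. Reporter mRNA quantified by RT-PCR and capillary electrophoresis; gain of signal fitted relative to DMSO.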
Oxysterols receptor LXR-alpha (Homo sapiens), sequence (Q13133 whole entry, looked up, the tested form may be a part): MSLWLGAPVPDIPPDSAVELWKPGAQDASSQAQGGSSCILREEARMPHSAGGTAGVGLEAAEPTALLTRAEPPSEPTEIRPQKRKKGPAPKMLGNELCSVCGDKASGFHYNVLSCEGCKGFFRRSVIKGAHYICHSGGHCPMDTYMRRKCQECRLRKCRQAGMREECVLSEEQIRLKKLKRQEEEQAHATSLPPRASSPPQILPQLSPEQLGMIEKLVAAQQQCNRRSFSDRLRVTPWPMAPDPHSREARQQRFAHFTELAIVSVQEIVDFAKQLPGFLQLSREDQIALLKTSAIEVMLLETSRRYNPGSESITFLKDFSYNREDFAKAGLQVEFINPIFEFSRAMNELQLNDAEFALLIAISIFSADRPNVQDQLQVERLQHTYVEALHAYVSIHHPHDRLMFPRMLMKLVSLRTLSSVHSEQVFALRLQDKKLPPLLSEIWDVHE

The nature of experiment [16]: ATG_M_32_TRANS: Attagene TRANS-FACTORIAL HepG2 Assay for M32 Transcription Factor (Internal Marker) (AID 2282984; active means hit-call score of the fitted dose curve at least 0.9, where 1 is the maximum;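 further: transcript level of a background control reporter unit measured by RT-PCR and capillary electrophoresis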). The note with it: HepG2 Attagene TRANS M32 internal marker reporter. The gist of the method:
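HepG2 cells transiently transfected with multiple GAL4-UAS reporter transcription units, dosed for 24 hours; reporter mRNA quantified by RT-PCR, 6-FAM primer extension, HpaI digestion and capillary electrophoresis. Gain-of-signal fitted versus DMSO baseline; internal background-control marker.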

The target in experiment [17] is Hepatocyte nuclear factor 4-alpha (Homo sapiens) (UniProt P41235). Put plainly: ATG_HNF4a_TRANS: Attagene TRANS-FACTORIAL HepG2 Assay for human Hepatocyte Nuclear Factor 4 alpha (HNF4a) (AID 2282982; active means hit-call score of the fitted dose curve at least 0.9, where 1 is the maximum). The note with it: HepG2 HNF4a transactivation reporter, mRNA readout. In outline: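 HepG2 cells transiently transfected with multiplexed GAL4-UAS reporter units responsive to chimeric NR-GAL4 proteins; compound exposure 24 h. Reporter mRNA quantified by RT-PCR, 6-FAM labelling, HpaI digestion and capillary electrophoresis; gain of signal versus DMSO baseline.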
Hepatocyte nuclear factor 4-alpha (Homo sapiens), sequence (P41235 whole entry, looked up, the tested form may be a part): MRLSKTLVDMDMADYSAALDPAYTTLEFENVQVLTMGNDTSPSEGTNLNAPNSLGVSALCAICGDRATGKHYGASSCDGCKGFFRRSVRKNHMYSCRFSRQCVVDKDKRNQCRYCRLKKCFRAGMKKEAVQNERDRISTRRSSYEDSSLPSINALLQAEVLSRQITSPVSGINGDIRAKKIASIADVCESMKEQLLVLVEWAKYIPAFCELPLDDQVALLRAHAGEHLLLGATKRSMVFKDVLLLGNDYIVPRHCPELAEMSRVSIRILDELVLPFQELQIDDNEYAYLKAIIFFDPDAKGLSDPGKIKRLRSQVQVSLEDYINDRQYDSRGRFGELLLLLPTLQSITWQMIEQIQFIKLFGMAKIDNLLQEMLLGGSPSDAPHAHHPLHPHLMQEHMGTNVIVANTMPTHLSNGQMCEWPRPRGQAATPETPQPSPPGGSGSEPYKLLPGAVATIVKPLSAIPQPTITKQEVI

The nature of experiment [18]: BSK_3C_VCAM1: BioMAP Diversity Plus: 3C Assay for Vascular cell adhesion molecule 1 (VCAM1) Biomarker Activity (AID 2282999). The note with it: BioMAP 3C HUVEC, VCAM1 ELISA, cytokine-stimulated; actives raise or lower the signal. The gist of the method:
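Human umbilical vein endothelial cells were dosed with compound for 24 h, after which cell-surface VCAM-1 was quantified by ELISA. Bidirectional curve fitting used DMSO as negative control and activity baseline.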

Inconclusive results are not listed. The source made the active and inactive calls. How the source made its calls, unless noted: active means hit-call score of the fitted dose curve at least 0.9, where 1 is the maximum; inactive means score below 0.9.

Glucocorticoid receptor (Homo sapiens), sequence (P04150 whole entry, looked up, the tested form may be a part): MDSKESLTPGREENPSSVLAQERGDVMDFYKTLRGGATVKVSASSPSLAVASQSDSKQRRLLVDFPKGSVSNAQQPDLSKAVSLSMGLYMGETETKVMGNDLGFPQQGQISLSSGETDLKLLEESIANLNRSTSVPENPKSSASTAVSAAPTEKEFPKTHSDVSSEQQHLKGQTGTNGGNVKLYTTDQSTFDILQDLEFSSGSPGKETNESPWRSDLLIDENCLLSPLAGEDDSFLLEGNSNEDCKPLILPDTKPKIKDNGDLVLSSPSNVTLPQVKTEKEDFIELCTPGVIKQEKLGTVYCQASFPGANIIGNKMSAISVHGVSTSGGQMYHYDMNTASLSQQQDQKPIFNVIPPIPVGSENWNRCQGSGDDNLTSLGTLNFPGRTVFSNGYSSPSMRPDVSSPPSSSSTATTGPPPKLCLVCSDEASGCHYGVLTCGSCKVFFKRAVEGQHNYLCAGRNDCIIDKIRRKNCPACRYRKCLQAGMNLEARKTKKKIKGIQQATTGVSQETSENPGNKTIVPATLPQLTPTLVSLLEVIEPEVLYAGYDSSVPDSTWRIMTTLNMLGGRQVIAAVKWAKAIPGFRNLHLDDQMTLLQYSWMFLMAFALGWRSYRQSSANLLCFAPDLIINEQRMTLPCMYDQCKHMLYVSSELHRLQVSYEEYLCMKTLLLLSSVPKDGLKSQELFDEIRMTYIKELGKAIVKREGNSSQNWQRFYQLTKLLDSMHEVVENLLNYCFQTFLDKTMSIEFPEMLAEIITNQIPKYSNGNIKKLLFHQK
Transcriptional activator Myb (Homo sapiens), sequence (P10242 whole entry, looked up): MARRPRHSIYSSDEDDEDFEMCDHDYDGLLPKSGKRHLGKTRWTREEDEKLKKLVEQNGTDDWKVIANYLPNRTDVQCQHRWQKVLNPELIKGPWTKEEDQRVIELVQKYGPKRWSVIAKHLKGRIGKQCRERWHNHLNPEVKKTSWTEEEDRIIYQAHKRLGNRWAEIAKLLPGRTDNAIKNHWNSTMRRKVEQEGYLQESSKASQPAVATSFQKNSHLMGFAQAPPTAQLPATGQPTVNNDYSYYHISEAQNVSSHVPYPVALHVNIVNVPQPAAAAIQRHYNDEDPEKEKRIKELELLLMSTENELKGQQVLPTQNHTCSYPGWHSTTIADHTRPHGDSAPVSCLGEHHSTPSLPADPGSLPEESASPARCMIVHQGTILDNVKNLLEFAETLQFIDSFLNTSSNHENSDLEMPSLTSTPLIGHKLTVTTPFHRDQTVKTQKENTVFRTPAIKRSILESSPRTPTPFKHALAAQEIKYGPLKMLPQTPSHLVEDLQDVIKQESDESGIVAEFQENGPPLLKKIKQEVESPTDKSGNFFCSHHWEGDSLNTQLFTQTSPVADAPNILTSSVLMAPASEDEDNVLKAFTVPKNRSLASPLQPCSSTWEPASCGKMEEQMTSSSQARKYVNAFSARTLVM
Nuclear respiratory factor 1 (Homo sapiens), sequence (Q16656 whole entry, looked up): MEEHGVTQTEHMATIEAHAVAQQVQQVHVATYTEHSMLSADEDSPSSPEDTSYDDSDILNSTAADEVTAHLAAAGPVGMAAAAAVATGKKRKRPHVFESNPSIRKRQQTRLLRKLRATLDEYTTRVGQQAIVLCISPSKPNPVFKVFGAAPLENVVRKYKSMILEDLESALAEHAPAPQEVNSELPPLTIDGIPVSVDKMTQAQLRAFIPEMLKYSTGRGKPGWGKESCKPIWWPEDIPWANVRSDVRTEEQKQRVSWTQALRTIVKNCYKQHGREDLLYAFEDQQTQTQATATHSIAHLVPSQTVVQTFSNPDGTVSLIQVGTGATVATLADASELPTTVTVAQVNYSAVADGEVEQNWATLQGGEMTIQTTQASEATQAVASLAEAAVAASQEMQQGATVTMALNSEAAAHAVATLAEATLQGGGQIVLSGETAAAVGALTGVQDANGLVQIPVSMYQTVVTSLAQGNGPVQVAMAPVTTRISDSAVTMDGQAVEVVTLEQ
Bile acid receptor (Homo sapiens), sequence (Q96RI1 whole entry, looked up, the tested form may be a part): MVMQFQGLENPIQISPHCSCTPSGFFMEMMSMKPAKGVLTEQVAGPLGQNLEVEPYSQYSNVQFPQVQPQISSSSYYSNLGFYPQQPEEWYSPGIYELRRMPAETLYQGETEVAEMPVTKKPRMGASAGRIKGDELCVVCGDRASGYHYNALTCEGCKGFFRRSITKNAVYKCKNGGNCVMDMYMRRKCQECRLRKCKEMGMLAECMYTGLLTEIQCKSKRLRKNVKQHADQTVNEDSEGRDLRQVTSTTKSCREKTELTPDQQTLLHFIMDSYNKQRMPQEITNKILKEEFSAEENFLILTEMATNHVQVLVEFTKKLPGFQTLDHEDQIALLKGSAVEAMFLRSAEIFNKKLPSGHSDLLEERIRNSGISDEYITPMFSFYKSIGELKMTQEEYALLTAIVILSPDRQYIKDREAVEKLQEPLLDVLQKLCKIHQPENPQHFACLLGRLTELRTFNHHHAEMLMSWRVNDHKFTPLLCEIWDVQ

Broadly, the AC50 is the concentration at which the activity in the assay is half-maximal. Regarding `OC(O)C(F)(F)C(F)(F)F`, the molecule was called inactive in experiment [1], in experiment [2], in experiment [3], in experiment [4], in experiment [5] and in [6]. Further, the result in experiment [7], in [8], in experiment [11], in experiment [13] and in [14] was inactive. Further, the AC50 in [9] is 127 µM (active); in experiment [10], 93.6 µM (active); in experiment [12] it was 121 µM (active).
As to `CC(C)C(=O)OCc1ccccc1`, the result in experiment [1], in experiment [2], in experiment [15], in experiment [16], in experiment [5] and in experiment [6] was inactive. Besides, the molecule was called inactive in experiment [7], in experiment [8], in experiment [9], in experiment [10], in experiment [11] and in [12].
Regarding `O=C(Cl)c1ccc(Cl)cc1Cl`, the molecule was classed as inactive in [1], in [2], in [15], in experiment [17], in [3] and in experiment [16]. The molecule was called inactive in experiment [4], in experiment [5], in [6], in experiment [7], in [8] and in [9]. For the same molecule, the molecule was classed as inactive in experiment [10] and in [12].
In the case of `CCN(CC)c1ccc(C=O)c(O)c1`, the result in [1], in [2], in [15], in experiment [3], in experiment [16] and in experiment [4] was inactive. Besides, the result in experiment [5], in experiment [6], in experiment [7], in experiment [8], in [9] and in [10] was inactive. Moreover, the result in [13], in experiment [14] and in experiment [18] was inactive. In addition, the AC50 in [12] was 70.5 µM (active).
`Oc1ccc(C2(c3ccc(O)c(C4CCCCC4)c3)CCCCC2)cc1C1CCCCC1`: the call in experiment [1], in experiment [2], in experiment [17], in [3], in [16] and in [6] was inactive. The call in experiment [8], in experiment [9], in experiment [11] and in experiment [12] was inactive. For the same molecule, the AC50 in experiment [5] was 51.3 µM (active); in experiment [7], 8.18 µM (active); in [10], 6.2 µM (active).
